# High-throughput results as filed in PubChem BioAssay.
# TIM10 inh: inhibits growth of TIM10 yeast strain; S. cerevisiae TIM10 strain growth, BacTiter-Glo luminescence, 24 h; inhibition, % at 10 µM; actives 1.4% (n = 330,000);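 active means inhibition of 40% or more at the single tested concentration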;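 further: wild-type TIM10 isogenic control strain grown at permissive 25 °C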
# SKKanGAS inh: blocks kanamycin growth of S. pyogenes SKKanGAS strain; BacTiter-Glo, 6 h; inhibition, % at 7.5 µM; actives 1.3% (n = 300,000); AID 1662;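 active means mean replicate score, as percent of positive control median, at least 50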;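 further: strain carries kanamycin resistance gene driven by streptokinase promoter and grows in 40 µg/ml kanamycin; loss of luminescence reflects streptokinase promoter inhibition or plain growth inhibition; 0% = median of DMSO wells and 100% = positive control at its reference dose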
# NALP1 yeast inh: blocks the NALP1 inflammasome reconstituted in yeast; S. cerevisiae NALP1/ASC/caspase-1 growth, X-gal OD620, 72 h; inhibition, % at 10 µM; actives 0.61% (n = 280,000); in the data active means inhibition mostly above about 24%, no sharp cut-off; inactive means mostly below about 32%
# PfHsp90 yeast 2: reduces growth (ATP signal) of yeast expressing P. falciparum Hsp90; S. cerevisiae expressing PfHsp90, BacTiter-Glo ATP, 48 h; yeast lacking PDR1 and PDR3 efflux regulators; inhibition, % at 9.4 µM; actives 0.32% (n = 310,000);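 active means every replicate shows inhibition above about 80%, whatever the replicate mean, limit read from the data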;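 further: 0% = DMSO neutral controls and 100% = 20 µM radicicol positive controls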
# tim10-1 inh: growth inhibitors of tim10-1 mutant yeast. S. cerevisiae tim10-1 ts strain growth, BacTiter-Glo, 24 h. inhibition, % at 20 µM. actives 2.2% (n = 330,000). AID 463190;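 active means inhibition of at least 40%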;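 further: mutant grown at 25 °C; 0% = DMSO wells with yeast and 100% = wells holding no yeast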
# tim23-1 inh: inhibits growth of tim23-1 mutant yeast; actives 1.3% (n = 330,000); S. cerevisiae tim23-1 growth, BacTiter-Glo luminescence, 24 h; inhibition, % at 20 µM;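 active means growth inhibition of the mutant yeast at or above 50%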;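 further: temperature-sensitive mutant grown at 25 °C; plate controls were DMSO-treated mutant yeast for no effect and medium wells lacking yeast for full effect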
# tim10-1 confirm: confirmation of tim10-1 mutant yeast growth inhibitors; inhibition, % at 20 µM; S. cerevisiae tim10-1 ts strain growth, BacTiter-Glo, 24 h; actives 56% (n = 7,400); AID 463213; shares compounds with tim10-1 inh;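 active means inhibition of yeast growth at or above a set limit in either of two repeat tests at 20 µM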;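 further: tim10-1 mutant grown at permissive 25 °C to find synthetic lethal compounds; 0% = DMSO yeast wells and 100% = medium wells without yeast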
# * = called active by the depositor; · = no result shown. A selection: hits, their analogues and other compounds. The true share with any hit is near 4.8%.
SMILES,TIM10 inh,SKKanGAS inh,NALP1 yeast inh,PfHsp90 yeast 2,tim10-1 inh,tim23-1 inh,tim10-1 confirm
CC1(C)Cc2nc3sc4c(=O)n(Cc5ccccc5)cnc4c3cc2CS1,19.9,-12.4,19.3,2.5,25.8,23.2,·
Cc1cccc(/C=C2\CS/C(=C\c3cccc(C)c3)C2=O)c1,23.8,-2.1,-6.6,2.6,44.2*,48.7,35.8*
CC(=O)OCCc1c2ccccc2c(CCCN(C)C)c2ccccc12,14.4,1.4,·,12.4,40.5*,2.6,27.9
COc1cccc(CN2CCN(C(=O)c3ccc(-c4ccccc4)cc3)CC2)c1,13.6,-5.0,35.6,9.7,38.2,15.3,·
O=C(CCCCCNC(=O)N1CCn2c1nc1ccccc12)NCc1ccccc1,6.4,5.7,18.3,20.7,3.9,-0.6,·
C[N+](C)(CCOc1ccccc1)Cc1ccccc1 (tested in a mixture with another compound),5.5,0.9,1.0,0.3,2.5,14.6,·
CSc1ccc(/C=N/n2nnnc2N)cc1,3.1,-8.3,10.1,-21.2,26.0,5.2,·
Cc1ccc(C)n1-n1c(C)nc2sc(-c3ccccc3)cc2c1=O,-7.2,6.0,8.1,-3.7,-1.4,12.9,·
CC(=O)Nc1ccc(Oc2nc(-c3cccnc3)nc3sc4c(c23)CCCC4)cc1,3.5,-7.4,·,-0.1,1.7,1.3,·
O=[N+]([O-])c1ccc(N2CCc3ccccc3C2)cc1,35.3,7.0,6.4,-19.2,55.3*,34.6,42.8*
CCCOc1cccc(-c2cc(C(=O)NNC(=S)NCC)c3ccccc3n2)c1,32.8,-17.0,0.4,6.0,54.3*,24.0,50.5*
Cn1ncc2c(Nc3ccc(O)cc3)nc(Cl)nc21,8.0,-1.3,8.8,-7.6,-21.1,15.2,·
COc1ccc(CNC(=O)COC(=O)C2CC2C)cc1OC (stereo not given),12.3,-7.6,·,-20.8,4.4,7.5,·
Cc1ccn2cc(-c3cccc(S(=O)(=O)N4CC(C)OC(C)C4)c3)nc2c1 (stereo not given),12.7,-0.7,1.9,-24.9,41.5*,29.5,7.5
COc1ccc(/C=C2\CCC/C(=C\c3ccc(OC)c(OC)c3OC)C2=O)c(OC)c1OC,20.5,-7.0,9.3,-10.1,40.7*,35.3,22.1
CC(=O)OC(C)C1C2=C(C(=O)CC1(C)O)C(=O)c1c(ccc(-c3ccc4c(c3O)C(=O)C3=C(C4=O)C(C(C)OC(C)=O)C(C)(O)CC3=O)c1O)C2=O (stereo not given),·,·,·,-10.0,·,·,·
Cc1cc(-c2ccc(C)c(S(=O)(=O)NCc3cccc(Br)c3)c2)on1,-4.8,11.7,16.7,-36.1,40.9*,31.2,-2.1
O=C(Nc1ccccc1F)NC1CC1,5.4,7.3,-7.3,-19.7,7.3,10.0,·
O=C(COC(=O)C1CC2C=CC1C2)Nc1cccc(S(=O)(=O)N2CCCCCC2)c1 (stereo not given),37.7,-7.6,20.4,1.0,48.9*,37.2,30.4
Cc1ccc(C(=O)NC(=S)NCC(=O)c2ccccc2)cc1,4.1,-4.6,26.6,-8.4,10.6,-3.5,·
CCN(Cc1ccc2c(c1)OCO2)C(=O)CSc1ncnc2sccc12,1.7,·,·,·,1.9,21.4,·
CC(C)(C)NC(=S)N/N=C/c1c(Cl)cccc1Cl,36.9,-7.0,24.7,0.2,40.5*,32.5,20.8
CCCNC(=O)NC(=O)COC(=O)c1ccc(OC)c(S(=O)(=O)N2CCCc3ccccc32)c1,22.7,26.3,-12.4,33.6,19.1,11.8,·
Cc1nc(NCc2cccnc2)c2c3c(sc2n1)CCCC3,17.7,5.1,5.6,19.4,44.5*,16.2,5.0
CCOc1cc(N2CCOCC2)c(OCC)cc1NC(=O)c1ccc2ccccc2n1,16.5,3.5,-1.1,38.6,44.8*,31.5,22.3
SMILES,TIM10 inh,SKKanGAS inh,NALP1 yeast inh,PfHsp90 yeast 2,tim10-1 inh,tim23-1 inh,tim10-1 confirm
Cc1ccc(C)c(SCC(=O)NNC(=O)c2csc(N3CCOCC3)n2)c1,2.4,5.1,4.5,6.7,-1.8,18.6,·
Cc1ccc(-c2nnc(N3CCN(S(C)(=O)=O)CC3)c3ccccc23)cc1,23.0,12.2,18.0,4.6,20.4,22.0,·
Cc1cc(Br)c(S(=O)(=O)NCCN2CCOCC2)cc1C,0.9,-0.3,1.2,16.6,5.6,9.8,·
Cc1c(C(=O)OCCOc2ccccc2)[nH]c2c1C(=O)CCC2,-0.7,-12.4,36.9,-10.9,16.4,23.6,·
CCCSc1ncc(Cl)c(C(=O)Nc2ccc(S(=O)(=O)Nc3ncccn3)cc2)n1,8.0,8.1,12.6,11.8,23.8,0.1,·
COc1cc2c(cc1NC(=O)CSc1nc3ccccc3[nH]1)oc1ccccc12,22.5,5.9,36.4,-30.4,41.1*,34.0,-7.5
Cn1c(=O)c2c(nc(N3CCNCC3)n2Cc2ccccc2Cl)n(C)c1=O,-5.2,5.6,19.7,-7.9,0.8,14.6,·
CCOC(=O)CSc1nc2c([nH]c3ccccc32)c(=O)n1C,9.8,-2.4,7.6,-20.1,18.0,5.7,·
Cc1cc(O)c2c(c1)C(=O)c1cc(O)cc(O)c1C2=O,24.1,5.9,·,25.1,45.4*,44.3,22.8
CCOc1ccc(-c2n[nH]c(C)c2Oc2ccccc2OC)c(O)c1,16.2,-4.9,16.1,16.5,20.0,28.2,·
O=C(/C=C/c1ccccc1)N(c1ccccn1)C1CCCCC1,11.9,-2.2,36.2,-11.8,43.2*,23.7,24.5
CCc1ccccc1NC(=O)/C(=C/c1ccco1)c1ccccc1,-18.4,4.2,23.0,54.4,27.8,29.0,·
Cn1ncc(Cl)c1C(=O)Nc1cc(C(F)(F)F)ccc1F,-3.2,1.1,-29.7,·,47.3*,4.4,10.1
COC(=O)c1ccc(NC(=O)C[n+]2ccccc2C)cc1,3.8,-0.6,9.0,-9.4,-6.9,-3.0,·
Cc1ccc(SC2=C(Sc3ccc(C)cc3)C(=O)c3ccccc3C2=O)cc1,24.1,32.7,17.2,-9.3,42.8*,32.6,24.4
COc1ccc2c(c1)CC/C(=C/c1cc(OC)c(OC)c(OC)c1)C2=O,3.3,-7.8,4.9,9.0,18.0,34.1,·
N#CC1=C(SCC(N)=O)NC2=C(C(=O)c3ccccc32)C1c1ccc(Cl)cc1 (stereo not given),28.6,6.4,10.0,-29.3,44.3*,27.3,27.3
COc1ccc(C(=O)/C(=C/O)N=Nc2ccc(F)cc2)cc1,21.8,12.7,3.1,1.3,45.0*,32.4,9.1
C=CCSc1nc(N(CC)CC)c2sccc2n1,19.1,10.2,-6.3,-7.5,43.6*,37.2,28.4
O=C(CSc1nc2cc(Cl)ccc2s1)c1ccco1,19.3,-4.3,-3.0,-42.0,43.0*,42.9,37.5*
CCCCNC(=O)C(=O)Nc1cc2c3c(c1)CCC(=O)N3CCC2,-30.9,-2.6,22.3,10.6,43.2*,-15.5,-34.9
Cc1ccc2[nH]cc(CCNC(=O)c3ccco3)c2c1,-15.5,-7.5,14.4,2.5,15.9,12.5,·
Cc1ccc(C(=O)N2CCC3(CC2)Oc2ccc(F)cc2C(=O)C32CC(c3cccnc3)=NO2)s1 (stereo not given),-8.1,2.4,21.8,-13.7,42.3*,-1.7,25.1
